Assay results published in the supplement of paper PMC12494721.
Counter-ions that a name gives are not always drawn.

How the values were obtained:
Details in all cases: 20 µM; incubation time: 27 h, anaerobic, 37 °C;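 for the amine columns active = adjusted P below 0.05 in both replicates with a change the same way and a mean fold change under 0.8 or over 1.25; inactive = the rest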
[1] = test system: Clostridium sporogenes DSM 1664; experiment: growth (OD595) fold change vs plate DMSO controls (fold change (ratio)); higher = more growth
Summary of the method: (§1)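 The measure reported is growth, taken as fold change against the median of DMSO controls on the same plate. Anaerobic mGAM cultures in 96-well plates (27 h, 37 °C) were read at 595 nm, blank-subtracted, corrected for compound background using 20 µM compound solutions in water, and multiplied by a calibration factor of 5 to give OD. Any fold change above 1.5 became NA, and 2 biological replicates were averaged.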

Escherichia coli IAI1 [2] = experiment: as above
Summary of the method: as §1

[3] = test system: Klebsiella aerogenes DSM 30053; experiment: as above
Summary of the method: as §1

[4] = test system: Ruminococcus gnavus DSM 108212; experiment: as above
Summary of the method: as §1

[5] = test system: Klebsiella aerogenes DSM 30053; experiment: fold change of Histamine concentration vs plate DMSO controls (fold change (ratio)); higher = more amine produced, active = hit call of the paper (significant change in both replicates, either direction)
Summary of the method: (§2)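 Amines were quantified by LC–triple-quadrupole MS in dynamic MRM mode against external calibration curves, with drift correction within each batch. The samples were whole anaerobic mGAM cultures of four gut bacterial strains, grown for 27 h at 37 °C in 80 µL wells and extracted with cold acetonitrile/methanol with 0.1% formic acid, then centrifuged. Values are reported as fold change over DMSO controls on the same plate. The mean of 2 biological replicates is given.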

[6] = test system: Clostridium sporogenes DSM 1664; experiment: fold change of Tryptamine concentration vs plate DMSO controls (fold change (ratio)); higher = more amine produced, active = hit call of the paper (significant change in both replicates, either direction)
Summary of the method: as §2

[7] = test system: Ruminococcus gnavus DSM 108212; experiment: as above
Summary of the method: as §2

Escherichia coli IAI1 [8] = experiment: fold change of Putrescine concentration vs plate DMSO controls (fold change (ratio)); higher = more amine produced, active = hit call of the paper (significant change in both replicates, either direction)
Summary of the method: as §2

[9] = test system: Klebsiella aerogenes DSM 30053; experiment: as above
Summary of the method: as §2

Escherichia coli IAI1 [10] = experiment: fold change of Cadaverine concentration vs plate DMSO controls (fold change (ratio)); higher = more amine produced, active = hit call of the paper (significant change in both replicates, either direction)
Summary of the method: as §2

[11] = test system: Klebsiella aerogenes DSM 30053; experiment: as above
Summary of the method: as §2

[12] = test system: Ruminococcus gnavus DSM 108212; experiment: fold change of 2-Phenylethylamine concentration vs plate DMSO controls (fold change (ratio)); higher = more amine produced, active = hit call of the paper (significant change in both replicates, either direction)
Summary of the method: as §2

SMILES | growth [1] | growth (Escherichia coli IAI1 [2]) | growth [3] | growth [4] | fold change of Histamine concentration [5] | fold change of Tryptamine concentration [6] | fold change of Tryptamine concentration [7] | fold change of Putrescine concentration (Escherichia coli IAI1 [8]) | fold change of Putrescine concentration [9] | fold change of Cadaverine concentration (Escherichia coli IAI1 [10]) | fold change of Cadaverine concentration [11] | fold change of 2-Phenylethylamine concentration [12]
COC(=O)NC(=S)Nc1ccccc1NC(=S)NC(=O)OC | 1.11 | 1.02 | 0.97 | 0.994 | 0.974 (inactive) | 1.02 (inactive) | 0.971 (inactive) | 0.954 (inactive) | 0.972 (inactive) | 0.974 (inactive) | 1.01 (inactive) | 0.936 (inactive)
NC(=O)CN1CCCC1=O [Piracetam] | 1.08 | 0.995 | 0.984 | 1.11 | 1.04 (inactive) | 1.01 (inactive) | 1.02 (inactive) | 1.04 (inactive) | 1.01 (inactive) | 0.997 (inactive) | 0.985 (inactive) | 1.01 (inactive)
CCC1(C2=NCCN2)Cc2ccccc2O1 (stereo unspecified) [Efaroxan hydrochloride] | 1.05 | 1.05 | 0.982 | 1.08 | 0.992 (inactive) | 0.939 (inactive) | 1.03 (inactive) | 0.97 (inactive) | 1.01 (inactive) | 1.06 (inactive) | 0.997 (inactive) | 1.01 (inactive)
COc1ncc(F)c2nc(S(=O)(=O)Nc3c(F)cccc3F)nn12 | 1.08 | 0.984 | 1.08 | 1.15 | 0.874 (inactive) | 1.04 (inactive) | 0.984 (inactive) | 1.01 (inactive) | 0.997 (inactive) | 0.998 (inactive) | 1.03 (inactive) | 0.993 (inactive)
CN/C(=N/CC1CCOC1)N[N+](=O)[O-] (stereo unspecified) | 1.07 | 1 | 1.01 | 1.03 | 1.03 (inactive) | 0.993 (inactive) | 1.01 (inactive) | 1.03 (inactive) | 1.02 (inactive) | 0.992 (inactive) | 0.999 (inactive) | 0.994 (inactive)
N#Cc1c[nH]cc1-c1cccc2c1OC(F)(F)O2 | 0.873 | 0.959 | 0.984 | 1.17 | 1.01 (inactive) | 1.03 (inactive) | 0.939 (inactive) | 0.993 (inactive) | 0.977 (inactive) | 1.08 (inactive) | 0.981 (inactive) | 0.972 (inactive)
Cc1cc(C)nc(Nc2ccccc2)n1 | 0.995 | 1.06 | 0.999 | 1.01 | 0.986 (inactive) | 1 (inactive) | 1 (inactive) | 1.05 (inactive) | 1.02 (inactive) | 1.05 (inactive) | 1.02 (inactive) | 1.04 (inactive)
C[C@]12COC(=O)C[C@@H]1CC[C@@H]1[C@@H]2CC[C@@]2(C)[C@H]1CC[C@]2(C)O [Oxandrolone] | 0.947 | 0.993 | 1.03 | 0.877 | 0.945 (inactive) | 0.945 (inactive) | 1.01 (inactive) | 0.974 (inactive) | 0.991 (inactive) | 1.02 (inactive) | 0.999 (inactive) | 1.06 (inactive)
COc1ccc(C(CN(C)C)C2(O)CCCCC2)cc1 (stereo unspecified) [Venlafaxine] | 0.902 | 0.974 | 0.983 | 1.1 | 1.04 (inactive) | 0.942 (inactive) | 1.01 (inactive) | 1.04 (inactive) | 1 (inactive) | 0.819 (inactive) | 0.974 (inactive) | 1.06 (inactive)
O=C(O[C@H]1C[N+]2(CCCOc3ccccc3)CCC1CC2)C(O)(c1cccs1)c1cccs1 [Aclidinium bromide] | 1.12 | 1.08 | 1.03 | 1.14 | 1.05 (inactive) | 1.01 (inactive) | 0.985 (inactive) | 1.08 (inactive) | 1 (inactive) | 0.982 (inactive) | 1 (inactive) | 0.963 (inactive)
C#C[C@]1(O)CC[C@H]2[C@@H]3CCC4=CC(=O)CCC4=C3C=C[C@@]21CC [Gestrinone] | 1.02 | 0.985 | 0.996 | 1.04 | 0.947 (inactive) | 1.03 (inactive) | 1.16 (inactive) | 0.88 (inactive) | 0.96 (inactive) | 0.913 (inactive) | 1.03 (inactive) | 1.18 (inactive)
COc1ccc(C(=CC(=O)N2CCOCC2)c2ccc(Cl)cc2)cc1OC (mixture of isomers) | 1.18 | 1.01 | 1.01 | 0.966 | 1.01 (inactive) | 1.11 (inactive) | 1.08 (inactive) | 0.946 (inactive) | 0.965 (inactive) | 0.929 (inactive) | 1.06 (inactive) | 1.09 (inactive)
Cc1cc(C2CC2)nc(Nc2ccccc2)n1 | 0.944 | 1.01 | 0.977 | 0.987 | 1.04 (inactive) | 0.966 (inactive) | 0.968 (inactive) | 0.975 (inactive) | 0.972 (inactive) | 1.01 (inactive) | 0.99 (inactive) | 1.2 (inactive)
